The nature of test [1]: ATG_PBREM_CIS: Attagene CIS-FACTORIAL HepG2 Assay for human Phenobarbital-responsive Enhancer Module (PBREM) (AID 2282955). Conditions: HepG2 PBREM cis-reporter, Attagene multiplexed transcription; actives raise or lower the signal. The essentials: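 Cells were transfected with cis-element reporter units and treated for 24 h, after which RNA was extracted and reporter transcripts measured by RT-PCR and capillary electrophoresis.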

For test [2], the target named is Paired box protein Pax-6 (Homo sapiens) (UniProt P26367). As to the kind of experiment: ATG_Pax6_CIS: Attagene CIS-FACTORIAL HepG2 Assay for human Paired Box 6 (PAX6) (AID 2282956). Conditions: HepG2 CIS-FACTORIAL PAX6 reporter transcription, RNA readout; actives raise or lower the signal. An outline of the steps: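 After twenty-four hours of chemical exposure, transfected HepG2 cells are harvested for RNA. Cis-promoter reporter transcripts are amplified, fluorescently labelled and sized by capillary electrophoresis, with gain and loss of signal scored against DMSO.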
Chain of Paired box protein Pax-6 (Homo sapiens) (P26367 whole entry, looked up): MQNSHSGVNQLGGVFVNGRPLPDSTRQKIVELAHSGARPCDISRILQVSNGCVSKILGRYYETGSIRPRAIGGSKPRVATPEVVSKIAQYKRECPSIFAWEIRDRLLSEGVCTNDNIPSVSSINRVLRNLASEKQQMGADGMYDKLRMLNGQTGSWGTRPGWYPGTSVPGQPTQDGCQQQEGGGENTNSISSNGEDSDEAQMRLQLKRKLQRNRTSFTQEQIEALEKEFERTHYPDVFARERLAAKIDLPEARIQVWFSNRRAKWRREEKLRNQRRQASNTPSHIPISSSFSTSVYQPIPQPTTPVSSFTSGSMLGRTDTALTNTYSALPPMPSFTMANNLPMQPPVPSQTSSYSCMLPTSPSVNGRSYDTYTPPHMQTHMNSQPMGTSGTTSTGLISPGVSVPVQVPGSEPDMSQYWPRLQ

Test [3] is described as follows: ATG_PXRE_CIS: Attagene CIS-FACTORIAL HepG2 Assay for human Pregnane X Receptor Element (PXRE) (AID 2282957). Conditions: HepG2 Attagene CIS-FACTORIAL PXRE reporter, mRNA; actives raise or lower the signal. The essentials: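 HepG2 cells transiently transfected with cis-element-driven multiplexed reporter units; after 24 h chemical exposure, reporter mRNA measured by RT-PCR, 6-FAM labelling, HpaI digestion and capillary electrophoresis. Bidirectional fitting relative to DMSO.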

Test [4] is described as follows: ATG_PPRE_CIS: Attagene CIS-FACTORIAL HepG2 Assay for human Peroxisome Proliferator-activated Response Element (PPRE) (AID 2282958). Particulars: HepG2 PPRE cis-element reporter, Attagene transcription factor profiling; actives raise or lower the signal. The essentials: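 In this cell-based multiplex, a PPRE cis element drives a reporter sequence in transiently transfected HepG2 cells. Following 24 h treatment, labeled cDNA amplicons are sized and quantified by capillary electrophoresis, with DMSO defining baseline.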

Test [5] can be described thus: ATG_RORE_CIS: Attagene CIS-FACTORIAL HepG2 Assay for human RAR-related Orphan Receptor Element (RORE) (AID 2282959). Conditions: HepG2 Attagene cis-factorial RORE reporter, mRNA; actives raise or lower the signal. The essentials: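 Endogenous factor activity at a cis response element is read as reporter transcript levels in HepG2 cells, 24 h post-dose. Transcripts are quantified by RT-PCR with capillary electrophoresis, and data fitted in both directions against DMSO.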

Test [6] in a line: ATG_Sox_CIS: Attagene CIS-FACTORIAL HepG2 Assay for human SRY-box transcription factor (SOX) (AID 2282960). Particulars: HepG2 Attagene cis-factorial SOX reporter, mRNA; actives raise or lower the signal. An outline of the steps:
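Measures mRNA induction of a SOX1-associated reporter in HepG2 after 24 h dosing. Fluorescently labelled RT-PCR fragments are separated by capillary electrophoresis, and gain or loss relative to DMSO control is fitted.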

The target of test [7] is Transcription factor Sp1 (Homo sapiens) (UniProt P08047). Description: ATG_Sp1_CIS: Attagene CIS-FACTORIAL HepG2 Assay for human Specificity Protein 1 (Sp1) (AID 2282961). Particulars: HepG2 Sp1 cis-reporter transcription, actives raise or lower the signal. An outline of the steps: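 Cells: HepG2, transiently transfected with cis-regulated multiplexed reporters. Exposure: 24 h. Detection: reporter transcripts amplified, fluorescently labeled, restriction-digested and sized by capillary electrophoresis. Analysis: bidirectional fit relative to DMSO.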
Chain of Transcription factor Sp1 (Homo sapiens) (P08047 whole entry, looked up): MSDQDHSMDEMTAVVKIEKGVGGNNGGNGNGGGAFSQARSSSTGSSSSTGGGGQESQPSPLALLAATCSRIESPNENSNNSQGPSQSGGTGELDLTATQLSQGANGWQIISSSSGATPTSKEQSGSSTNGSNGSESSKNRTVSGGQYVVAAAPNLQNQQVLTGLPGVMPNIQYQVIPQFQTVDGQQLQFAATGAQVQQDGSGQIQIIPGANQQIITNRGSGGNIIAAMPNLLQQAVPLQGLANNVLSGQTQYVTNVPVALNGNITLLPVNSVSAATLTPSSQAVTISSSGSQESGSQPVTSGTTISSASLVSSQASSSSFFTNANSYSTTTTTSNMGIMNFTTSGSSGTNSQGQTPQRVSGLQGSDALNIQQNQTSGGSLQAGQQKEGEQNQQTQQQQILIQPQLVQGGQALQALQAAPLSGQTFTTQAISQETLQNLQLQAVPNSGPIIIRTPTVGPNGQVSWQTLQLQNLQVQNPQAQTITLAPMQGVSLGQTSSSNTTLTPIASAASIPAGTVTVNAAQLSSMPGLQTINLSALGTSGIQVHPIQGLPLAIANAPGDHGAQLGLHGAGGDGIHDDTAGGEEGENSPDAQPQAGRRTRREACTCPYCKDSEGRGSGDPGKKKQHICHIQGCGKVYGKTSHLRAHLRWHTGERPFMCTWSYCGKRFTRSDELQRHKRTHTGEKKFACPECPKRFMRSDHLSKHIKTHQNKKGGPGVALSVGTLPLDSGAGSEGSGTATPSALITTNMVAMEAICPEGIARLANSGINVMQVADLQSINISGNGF

The nature of test [8]: ATG_SREBP_CIS: Attagene CIS-FACTORIAL HepG2 Assay for human Sterol Regulatory Element Binding (SREBP) (AID 2282962). Particulars: HepG2 Attagene cis-factorial SREBP reporter, mRNA; actives raise or lower the signal. An outline of the steps: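 Twenty-four hours after chemical dosing of transfected HepG2 cultures, reporter RNA was converted to cDNA, amplified, end-labelled with 6-FAM and resolved by capillary electrophoresis. Responses were fitted relative to DMSO.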

Test [9] concerns the target Signal transducer and activator of transcription 3 (Homo sapiens) (UniProt P40763). As to the kind of experiment: ATG_STAT3_CIS: Attagene CIS-FACTORIAL HepG2 Assay for human Signal Transducer and Activator of Transcription 3 (STAT3) (AID 2282963). Conditions: HepG2, Attagene cis-factorial STAT3 reporter transcription; actives raise or lower the signal. An outline of the steps: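 Endogenous STAT3-responsive cis-element activity was read in transiently transfected HepG2 cells after 24 h treatment. Reporter transcripts were quantified via RT-PCR and capillary electrophoresis, with DMSO as negative control and bidirectional curve fitting.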

Test [10] in a line: ATG_TA_CIS: Attagene CIS-FACTORIAL HepG2 Assay for human TA Basal Promoter (AID 2282964). Particulars: HepG2 Attagene CIS-factorial TA basal promoter reporter; actives raise or lower the signal. An outline of the steps: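 Read-out: fluorescent reporter-transcript fragments resolved by capillary electrophoresis after RT-PCR and HpaI digestion. Source: HepG2 cells carrying transiently transfected multi-reporter cis constructs, treated 24 h. Endpoint fitted bidirectionally relative to DMSO.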

Test [11] can be described thus: ATG_TCF_b_cat_CIS: Attagene CIS-FACTORIAL HepG2 Assay for human T-Cell-Factor with beta-catenin (TCF/b-cat) (AID 2282965). Particulars: HepG2 TCF/beta-catenin cis-reporter transcription, actives raise or lower the signal. The essentials: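 Endogenous transcription factor activity is captured through cis-promoter reporter constructs transiently introduced into human HepG2 liver cells. Induced reporter mRNA is measured after 24 h and fitted bidirectionally relative to DMSO.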

Test [12] can be described thus: ATG_TGFb_CIS: Attagene CIS-FACTORIAL HepG2 Assay for human Transforming Growth Factor (TGF) (AID 2282967). Conditions: HepG2 Attagene CIS TGFb reporter, mRNA transcription; actives raise or lower the signal. An outline of the steps:
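Transient MRTU transfection of HepG2 (FuGene 6). Dose 24 h. TriZol RNA, oligo(dT) RT, PCR, 6-FAM primer extension, HpaI cut, CE. Bidirectional fit, DMSO = baseline.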

Test [13] is described as follows: ATG_VDRE_CIS: Attagene CIS-FACTORIAL HepG2 Assay for human Vitamin D Receptor Element (VDRE) (AID 2282968). Conditions: HepG2 VDRE cis-reporter transcription, actives raise or lower the signal. The essentials: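 Reporter mRNA induction, quantified by capillary electrophoresis of fluorescently labelled RT-PCR products, was read 24 h after dosing HepG2 cells carrying transiently transfected cis-regulated reporter units; gain or loss relative to DMSO.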

For test [14], the target named is Estrogen receptor (Homo sapiens) (UniProt P03372). As to the kind of experiment: ATG_ERa_TRANS: Attagene TRANS-FACTORIAL HepG2 Assay for human Estrogen Receptor alpha (ERa) (AID 2282970; active = hit-call score of the fitted dose curve at least 0.9, where 1 is the maximum). Particulars: HepG2 Attagene TRANS ERa GAL4 reporter, mRNA. An outline of the steps: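 HepG2 cells transiently transfected with multiplexed GAL4-UAS reporter units read out chimeric NR-Gal4 activity. After 24 h compound exposure, reporter mRNA was quantified by RT-PCR, 6-FAM labeling, HpaI digestion and capillary electrophoresis, relative to DMSO.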
Chain of Estrogen receptor (Homo sapiens) (P03372 whole entry, looked up, the tested form may be a part): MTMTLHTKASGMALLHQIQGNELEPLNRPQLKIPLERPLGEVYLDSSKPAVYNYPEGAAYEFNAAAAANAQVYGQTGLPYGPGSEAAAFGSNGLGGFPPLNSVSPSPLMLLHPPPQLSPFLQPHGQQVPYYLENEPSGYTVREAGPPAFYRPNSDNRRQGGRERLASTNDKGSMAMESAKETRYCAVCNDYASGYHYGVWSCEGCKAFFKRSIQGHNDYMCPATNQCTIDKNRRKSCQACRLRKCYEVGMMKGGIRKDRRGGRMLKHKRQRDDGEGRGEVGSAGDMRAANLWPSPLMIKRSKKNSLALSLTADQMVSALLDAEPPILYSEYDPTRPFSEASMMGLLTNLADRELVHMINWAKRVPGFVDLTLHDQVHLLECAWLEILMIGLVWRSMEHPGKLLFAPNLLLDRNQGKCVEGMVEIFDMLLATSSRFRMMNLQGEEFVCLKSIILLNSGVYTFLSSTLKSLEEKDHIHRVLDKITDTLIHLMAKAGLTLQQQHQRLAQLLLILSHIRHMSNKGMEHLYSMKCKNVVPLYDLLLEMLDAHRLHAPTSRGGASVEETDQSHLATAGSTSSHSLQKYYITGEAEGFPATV

Test [15] deals with X-box-binding protein 1 (Homo sapiens) (UniProt P17861). As to the kind of experiment: ATG_Xbp1_CIS: Attagene CIS-FACTORIAL HepG2 Assay for human X-box Binding Protein 1 (XBP1) (AID 2282972). Particulars: HepG2 XBP1 cis-element reporter, Attagene multiplex; actives raise or lower the signal. The essentials: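 After a 24-hour chemical exposure of HepG2 cells carrying cis-regulated reporters, reporter mRNA levels are assessed. Quantification uses RT-PCR, 6-FAM labelling and capillary electrophoresis. Gain- or loss-of-signal is fitted against DMSO.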
Chain of X-box-binding protein 1 (Homo sapiens) (P17861 whole entry, looked up): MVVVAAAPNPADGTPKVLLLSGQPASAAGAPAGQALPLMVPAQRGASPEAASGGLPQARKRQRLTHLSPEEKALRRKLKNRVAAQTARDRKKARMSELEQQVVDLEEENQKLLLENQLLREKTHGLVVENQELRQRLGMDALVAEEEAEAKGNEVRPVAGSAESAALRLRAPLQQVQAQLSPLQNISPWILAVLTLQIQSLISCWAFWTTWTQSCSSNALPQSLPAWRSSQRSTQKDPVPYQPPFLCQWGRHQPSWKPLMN

Test [16] in a line: ATG_GAL4_TRANS: Attagene TRANS-FACTORIAL HepG2 Assay for GAL4 (Internal Marker) (AID 2282976; active = hit-call score of the fitted dose curve at least 0.9, where 1 is the maximum). Conditions: HepG2 Attagene TRANS GAL4 internal marker reporter. An outline of the steps: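 Background-control readout: GAL4-UAS reporter transcript in transiently transfected HepG2 cells after 24 h compound exposure. Measured by RT-PCR, 6-FAM primer extension, HpaI digest and capillary electrophoresis; gain-of-signal fit versus DMSO.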

Test [17] can be described thus: ATG_TAL_CIS: Attagene CIS-FACTORIAL HepG2 Assay for human TAL Basal Promoter (AID 2282966).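 Note: background control endpoint measuring basal TAL promoter reporter mRNA not a specific factor.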 Conditions: HepG2 Attagene cis-factorial TAL promoter reporter; actives raise or lower the signal. An outline of the steps: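 HepG2 cells transiently transfected with multiplexed cis-promoter reporter units, dosed 24 h. Reporter mRNA quantified by RT-PCR, 6-FAM labelling, HpaI digestion and capillary electrophoresis; TAL basal promoter serves as background control, fitted bidirectionally versus DMSO.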

Test [18] addresses Nuclear receptor subfamily 1 group I member 3 (Homo sapiens) (UniProt Q14994). Description: ATG_CAR_TRANS: Attagene TRANS-FACTORIAL HepG2 Assay for human Constitutive Androstane Receptor (CAR) (AID 2282969; active = hit-call score of the fitted dose curve at least 0.9, where 1 is the maximum;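 note: activators raise reporter mRNA above DMSO so AC50 marks induction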). Particulars: HepG2 Attagene TRANS-FACTORIAL CAR reporter. The essentials: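 Readout is reporter mRNA induction, quantified by fluorescent primer extension and capillary electrophoresis after RT-PCR. Cells were HepG2 transiently carrying chimeric NR-Gal4 constructs with GAL4-UAS reporters, treated for 24 h; activity scored upward from DMSO.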

Test [19] concerns the target Steroid hormone receptor ERR1 (Homo sapiens) (UniProt P11474). As to the kind of experiment: ATG_ERRa_TRANS: Attagene TRANS-FACTORIAL HepG2 Assay for human Estrogen-Related Receptor alpha (ERRa) (AID 2282971; active = hit-call score of the fitted dose curve at least 0.9, where 1 is the maximum). Conditions: HepG2 Attagene TRANS reporter, ERRa transactivation. An outline of the steps: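 HepG2 cells transiently transfected with GAL4-UAS reporter units and chimeric NR-Gal4 constructs; after 24 hour compound incubation, reporter mRNA quantified by RT-PCR, fluorescent labelling and capillary electrophoresis, gain of signal versus DMSO.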

The nature of test [20]: ATG_M_19_TRANS: Attagene TRANS-FACTORIAL HepG2 Assay for M19 Transcription Factor (Internal Marker) (AID 2282974; active = hit-call score of the fitted dose curve at least 0.9, where 1 is the maximum). Particulars: HepG2 Attagene TRANS-FACTORIAL M19 internal marker reporter. The essentials:
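Reporter mRNA induction was measured in transfected HepG2 cells 24 h after dosing. Endpoint fitted upward relative to DMSO and serves as a background control within the multiplexed TRANS panel.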

Each structure is given as a SMILES string. Records with an inconclusive call do not appear. Calls of active or inactive are those of the source. Rule for the calls, unless noted: active = hit-call score of the fitted dose curve at least 0.9, where 1 is the maximum; inactive = score below 0.9.

A word on the AC50: it is the concentration at which the activity in the assay is half-maximal.

Chain of Signal transducer and activator of transcription 3 (Homo sapiens) (P40763 whole entry, looked up): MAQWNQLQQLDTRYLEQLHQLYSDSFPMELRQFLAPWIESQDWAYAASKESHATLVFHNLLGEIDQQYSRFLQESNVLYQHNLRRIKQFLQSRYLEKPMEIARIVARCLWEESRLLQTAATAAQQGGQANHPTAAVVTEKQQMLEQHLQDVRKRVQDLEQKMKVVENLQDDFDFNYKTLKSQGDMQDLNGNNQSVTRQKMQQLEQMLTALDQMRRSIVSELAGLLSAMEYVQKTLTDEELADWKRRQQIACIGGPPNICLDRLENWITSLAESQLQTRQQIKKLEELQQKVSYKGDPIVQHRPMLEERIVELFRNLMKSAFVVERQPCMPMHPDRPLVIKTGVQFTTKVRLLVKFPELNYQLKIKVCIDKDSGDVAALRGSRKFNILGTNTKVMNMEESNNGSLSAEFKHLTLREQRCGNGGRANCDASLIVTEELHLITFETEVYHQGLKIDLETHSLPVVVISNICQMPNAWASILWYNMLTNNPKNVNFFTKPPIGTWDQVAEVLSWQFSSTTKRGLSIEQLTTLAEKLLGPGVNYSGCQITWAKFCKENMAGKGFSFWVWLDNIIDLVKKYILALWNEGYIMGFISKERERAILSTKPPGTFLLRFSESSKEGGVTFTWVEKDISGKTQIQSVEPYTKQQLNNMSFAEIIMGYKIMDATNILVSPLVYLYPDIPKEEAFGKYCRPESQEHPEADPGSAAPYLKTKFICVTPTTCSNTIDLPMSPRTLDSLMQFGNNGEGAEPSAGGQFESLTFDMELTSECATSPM
Chain of Nuclear receptor subfamily 1 group I member 3 (Homo sapiens) (Q14994 whole entry, looked up, the tested form may be a part): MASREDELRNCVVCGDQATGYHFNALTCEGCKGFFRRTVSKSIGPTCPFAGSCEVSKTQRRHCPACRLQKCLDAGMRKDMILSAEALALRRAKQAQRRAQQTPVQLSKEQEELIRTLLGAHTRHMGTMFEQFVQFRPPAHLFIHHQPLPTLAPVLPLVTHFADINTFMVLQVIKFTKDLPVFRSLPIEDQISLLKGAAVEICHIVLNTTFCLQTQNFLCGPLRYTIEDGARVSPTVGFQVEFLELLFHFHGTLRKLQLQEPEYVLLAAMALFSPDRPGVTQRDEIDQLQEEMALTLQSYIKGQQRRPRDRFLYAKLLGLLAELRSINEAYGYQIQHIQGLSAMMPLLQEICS
Chain of Steroid hormone receptor ERR1 (Homo sapiens) (P11474 whole entry, looked up, the tested form may be a part): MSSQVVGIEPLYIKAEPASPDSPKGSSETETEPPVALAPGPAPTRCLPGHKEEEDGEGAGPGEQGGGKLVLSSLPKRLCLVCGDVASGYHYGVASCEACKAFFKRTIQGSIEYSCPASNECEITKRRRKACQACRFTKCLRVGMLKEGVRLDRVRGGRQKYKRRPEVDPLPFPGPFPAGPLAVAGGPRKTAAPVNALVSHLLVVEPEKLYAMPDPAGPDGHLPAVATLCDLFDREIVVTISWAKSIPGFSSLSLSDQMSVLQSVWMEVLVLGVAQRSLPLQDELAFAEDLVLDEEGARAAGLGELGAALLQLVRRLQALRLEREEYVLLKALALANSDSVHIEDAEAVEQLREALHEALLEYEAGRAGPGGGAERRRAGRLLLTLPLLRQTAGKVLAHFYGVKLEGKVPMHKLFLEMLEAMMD

Consider `COC(=O)C(C)Oc1ccc(Oc2ncc(C(F)(F)F)cc2Cl)cc1` (stereo not given), for which the concentration at half-maximal activity (AC50) in test [1] was 77.7 µM (active); in [3], 14.1 µM (active); in [4] it was 34.3 µM (active); in test [5], 64.6 µM (active); in test [12], 133 µM (active); in test [13], 42.8 µM (active). Besides, the call in test [2], in test [6], in [7], in test [8], in test [9] and in test [10] was inactive. For the same molecule, the outcome in test [11], in [14], in test [15] and in test [16] was inactive.
Turning to `CC(C)COC(=O)c1ccccc1`, the outcome in test [1], in test [2], in test [3], in test [4], in [5] and in test [6] was inactive. Besides, the result in test [7], in test [8], in [10], in test [17], in test [12] and in test [13] was inactive. The molecule was called inactive in [14] and in test [15].
Regarding `O=C(O)c1ccc(C(=O)O)c(C(=O)O)c1`, the outcome in test [1], in [2], in [3], in test [4], in test [5] and in [6] was inactive. For the same molecule, the molecule was classed as inactive in test [7], in [9], in test [10], in test [11], in test [17] and in [12]. Also, the molecule was classed as inactive in [18], in test [14], in test [19] and in test [15].
On to `CCCOC(=O)CC`, for which the result in test [1], in test [2], in test [3], in test [4], in [5] and in test [6] was inactive. The call in [7], in [8], in test [10], in [17], in test [13] and in [15] was inactive. For the same molecule, the call in test [20] and in test [16] was inactive.

Source of the values: PubChem BioAssay (EPA / NIEHS).
